Here are results for 18 compounds from ChEMBL document CHEMBL3988442, “University of Dundee, Small-Polar-MMV Screening Library” (2021).

Experiment [1] deals with T1, Aspartate--tRNA(Asp/Asn) ligase (Mycobacterium tuberculosis (strain ATCC 25618 / H37Rv)) (UniProt P9WFW3).
T1 sequence (whole entry): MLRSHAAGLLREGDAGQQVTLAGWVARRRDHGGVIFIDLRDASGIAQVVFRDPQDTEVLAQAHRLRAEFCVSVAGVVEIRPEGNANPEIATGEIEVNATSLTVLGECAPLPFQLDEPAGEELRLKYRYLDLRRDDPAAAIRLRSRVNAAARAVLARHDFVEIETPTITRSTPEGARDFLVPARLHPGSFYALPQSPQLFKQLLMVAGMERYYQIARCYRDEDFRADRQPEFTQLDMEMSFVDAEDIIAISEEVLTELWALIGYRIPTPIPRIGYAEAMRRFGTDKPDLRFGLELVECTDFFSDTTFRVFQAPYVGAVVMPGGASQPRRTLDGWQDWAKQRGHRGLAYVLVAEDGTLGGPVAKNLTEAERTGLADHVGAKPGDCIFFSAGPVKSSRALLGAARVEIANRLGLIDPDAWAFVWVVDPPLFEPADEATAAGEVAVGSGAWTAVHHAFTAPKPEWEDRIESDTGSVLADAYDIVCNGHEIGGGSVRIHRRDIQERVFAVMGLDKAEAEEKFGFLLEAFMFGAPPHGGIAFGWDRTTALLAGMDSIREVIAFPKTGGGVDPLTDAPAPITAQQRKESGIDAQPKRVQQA
The experiment is described as follows: Assay for Asp RNA synthetase-1 from Mycobacterium tuberculosis. The class given is functional. More on the design: scale not given: direction of the effect not stated beside the values. The conditions noted are these: 30 µM.

Experiment [2] has as its target Shiga toxin 2 (Escherichia coli O157:H7) (UniProt P09385+P09386). The experiment is described as follows: E. coli 0.157:H7 Shiga Toxin SOP - stx2 screening assay. The class given is functional. More on the design: scale not given: direction of the effect not stated beside the values. As to conditions: 30 µM.

For `O=C(NC1CCC1)[C@@H]1CCO[C@@H]2CCN(CCc3ccccc3)C[C@H]21`, the figures for the Percent Effect in experiment [1] and in experiment [2] were -2.94% and -26.8%, respectively.

Turning to `CNC(=O)c1nc2c(s1)CCN(C(=O)c1cccnc1)CC2`, the Percent Effect is 2.01% in experiment [1] and -18.2% in experiment [2].

On to `NC(=O)N1CCC2(CCN(Cc3cccc(F)c3)CC2)CC1`, for which the Percent Effect was -3.39% in experiment [1] and -34.5% in experiment [2].

On to `O=C1CC(c2ccc(F)c(F)c2)c2snc(C(=O)O)c2N1` (stereo unspecified), for which the Percent Effect was 3.57% in experiment [1] and -5.34% in experiment [2].

Regarding `CC(C)c1n[nH]c(C(=O)Nc2ccnn2C(C)C)c1Br`, the Percent Effect in experiment [1] is -9.11%; in experiment [2] it was -15.3%.

Regarding `CC(c1ccco1)N(C)Cc1nc2c(cnn2C)c(=O)[nH]1` (stereo unspecified), the Percent Effect in experiment [1] is -2.56%; in experiment [2], -9.3%.

Regarding `CC1CN(C(=O)c2ccn(-c3cccc(Cl)c3)n2)CCO1` (stereo unspecified), the values for the Percent Effect in experiment [1] and in experiment [2] were -3.19% and -15%, respectively.

Regarding `CCc1nc(CN(C)CC2CCN(CC(C)O)CC2)no1` (stereo unspecified), the values for the Percent Effect in experiment [1] and in experiment [2] were -3.85% and 11%, respectively.

For `Cc1ccoc1C(=O)N1CCO[C@H]2[C@H](OCCN(C)C)CC[C@@H]21`, the Percent Effect in experiment [1] was -1.25%; in experiment [2], -12.2%.

On to `Cn1ccnc1CN1CCN(CCOc2ccccc2C#N)CC1`, for which the Percent Effect in experiment [1] is -0.506%; in experiment [2] it was 16.8%.

On to `CCNC(=O)[C@@H]1C[C@H](NC(=O)Cc2ccsc2)CN1Cc1ccc(C)o1`, for which the Percent Effect in experiment [1] is -0.518%; in experiment [2], 18.7%.

For `N#CCCN(C(=O)CN1CCCC1C1CCCCC1)c1ccccc1` (stereo unspecified), the Percent Effect in experiment [1] was 8.01%; in experiment [2], -20.8%.

In the case of `Cc1cnn(CC2CN(c3cnc4ccccc4n3)CCO2)c1` (stereo unspecified), the Percent Effect is -11.1% in experiment [1] and -0.837% in experiment [2].

Take `Cc1ccc(CC(=O)N2CCOC(c3nc(C(C)(C)C)n[nH]3)C2)cn1` (stereo unspecified): the Percent Effect in experiment [1] was -0.39%; in experiment [2] it was -0.658%.

As for `Cc1cccc(CN2CCc3ncnc(C)c3CC2)n1`, the Percent Effect in experiment [1] is -0.616%; in experiment [2], -16.2%.

`Cc1cnc(C(=O)N2CCCCC2c2[nH]ncc2S(C)(=O)=O)cn1` (stereo unspecified): the Percent Effect in experiment [1] was 2.63%; in experiment [2], -5.44%.

Take `O=C(NCCNc1ccccn1)N1CCSCC1`: the values for the Percent Effect in experiment [1] and in experiment [2] were -5.89% and 16.3%, respectively.

As to `O=C(NCN1CCc2ccccc2C1)c1cnccn1`, the values for the Percent Effect in experiment [1] and in experiment [2] were 8.37% and -18.9%, respectively.
